Experimental data published in PubChem BioAssay (NCATS).
Values without a mark were called inactive. For some of these results: Measured potencies and affinities stand elsewhere. Activity calls are given as the source filed them.

Experiments:
[1] = Ebola virus entry assay, green fluorescence channel
[2] = Ebola virus entry assay, blue channel fluorescence
Wherever efficacy is given: 0% is about no effect.

With `C[C@@H](O)[C@H]1C(=O)N2C(C(=O)O)=C(S[C@@H]3CN[C@H](C(=O)N(C)C)C3)[C@H](C)[C@H]12` the efficacy [1] was 17.9% and the outcome [2] was “inactive”.
With `NCCC(O)(P(=O)(O)O)P(=O)(O)O` the efficacy [1] was -9.39% and the outcome [2] was “inactive”.
With `Cc1ccsc1C(=CCCN1CCC[C@@H](C(=O)O)C1)c1sccc1C` the efficacy [1] was 57.2% and the outcome [2] was “inactive”.
For `CCc1nn(CCCN2CCN(c3cccc(Cl)c3)CC2)c(=O)n1CCOc1ccccc1`, the efficacy [1] was 111% and the outcome [2] was “inactive”.
In the case of `C[n+]1ccccc1/C=N/O`, the efficacy [1] is reported as -22% and the outcome [2] is reported as “inactive”.
With `C[N+]1(C)CCC(OC(=O)C(O)(c2ccccc2)C2CCCC2)C1` (configuration not stated) the efficacy [1] was 28.8% and the outcome [2] was “inactive”.
In the case of `CCC(C)(C)C(=O)O[C@H]1C[C@@H](C)C=C2C=C[C@H](C)[C@H](CC[C@@H]3C[C@@H](O)CC(=O)O3)[C@H]21`, the efficacy [1] is reported as 37.4% and the outcome [2] is reported as “inactive”.
For `CC[C@@H]([C@H](C)O)n1ncn(-c2ccc(N3CCN(c4ccc(OC[C@@H]5CO[C@@](Cn6cncn6)(c6ccc(F)cc6F)C5)cc4)CC3)cc2)c1=O`, the efficacy [1] was 27.6% and the AC50 [2] was 10 µM (active).
In the case of `CN(C)CCOC(c1ccc(Cl)cc1)c1ccccn1` (configuration not stated), the efficacy [1] is reported as 34.3% and the outcome [2] is reported as “inactive”.
With `OCCN1C[C@H](O)[C@@H](O)[C@H](O)[C@H]1CO` the efficacy [1] was -21.2% and the outcome [2] was “inactive”.
In the case of `CNC(=O)c1cc(Oc2ccc(NC(=O)Nc3ccc(Cl)c(C(F)(F)F)c3)cc2)ccn1`, the efficacy [1] is reported as 20.4% and the outcome [2] is reported as “inactive”.
In the case of `C[C@](N)(Cc1ccc(O)c(O)c1)C(=O)O`, the efficacy [1] is reported as 20.7% and the outcome [2] is reported as “inactive”.
With `CO/N=C(\C(=O)N[C@@H]1C(=O)N2C(C(=O)O)=C(CSc3nc(=O)c(O)nn3C)CS[C@H]12)c1csc(N)n1` the efficacy [1] was 11.1% and the outcome [2] was “inactive”.
In the case of `N=C(N)c1ccc(OCCCCCOc2ccc(C(=N)N)cc2)cc1`, the efficacy [1] is reported as 22.7% and the outcome [2] is reported as “inactive”.
In the case of `C=C[C@H]1CN2CC[C@H]1C[C@@H]2[C@@H](O)c1ccnc2ccc(OC)cc12`, the efficacy [1] is reported as 36.3% and the outcome [2] is reported as “inactive”.
In the case of `CCCCCOC(=O)Nc1nc(=O)n([C@@H]2O[C@H](C)[C@@H](O)[C@H]2O)cc1F`, the efficacy [1] is reported as 20.9% and the outcome [2] is reported as “inactive”.
With `O=C(NCCN1CCOCC1)c1ccc(Cl)cc1` the efficacy [1] was -15.2% and the outcome [2] was “inactive”.
With `CNS(=O)(=O)CCc1ccc2[nH]cc(C3CCN(C)CC3)c2c1` the efficacy [1] was -15% and the outcome [2] was “inactive”.
In the case of `CCC(=O)O[C@H]1[C@H](O[C@@H]2[C@@H](C)[C@H](O[C@H]3C[C@@](C)(OC)[C@@H](O)[C@H](C)O3)[C@@H](C)C(=O)O[C@H](CC)[C@@](C)(O)[C@H](O)[C@@H](C)C(=O)[C@H](C)C[C@@]2(C)O)O[C@H](C)C[C@@H]1N(C)C`, the efficacy [1] is reported as 131% and the outcome [2] is reported as “inactive”.
In the case of `CCC1(c2ccccc2)C(=O)NCNC1=O`, the efficacy [1] is reported as -13.6% and the outcome [2] is reported as “inactive”.
In the case of `CCN(CC)CCCC(C)Nc1ccnc2cc(Cl)ccc12` (configuration not stated), the efficacy [1] is reported as 34.3% and the AC50 [2] is reported as 3.98 µM (active).
For `CO/N=C1\CN(c2nc3c(cc2F)c(=O)c(C(=O)O)cn3C2CC2)CC1CN` (configuration not stated), the efficacy [1] was -13.2% and the outcome [2] was “inactive”.
With `Cc1cn([C@H]2C=C[C@@H](CO)O2)c(=O)[nH]c1=O` the efficacy [1] was 10.9% and the outcome [2] was “inactive”.
With `C1N2CN3CN1CN(C2)C3` the efficacy [1] was 14.5% and the outcome [2] was “inactive”.
In the case of `CC(=O)CCCCn1c(=O)c2c(ncn2C)n(C)c1=O`, the efficacy [1] is reported as -14.2% and the outcome [2] is reported as “inactive”.
For `C#Cc1cccc(Nc2ncnc3cc(OCCOC)c(OCCOC)cc23)c1`, the efficacy [1] was -13.7% and the outcome [2] was “inactive”.
For `CN1CCC[C@@H]1Cc1c[nH]c2ccc(CCS(=O)(=O)c3ccccc3)cc12`, the efficacy [1] was 20.7% and the outcome [2] was “inactive”.
In the case of `CCc1ccc(CCOc2ccc(CC3SC(=O)NC3=O)cc2)nc1` (configuration not stated), the efficacy [1] is reported as 52.6% and the outcome [2] is reported as “inactive”.
In the case of `CNS(=O)(=O)Cc1ccc2[nH]cc(CCN(C)C)c2c1`, the efficacy [1] is reported as 17.1% and the outcome [2] is reported as “inactive”.
In the case of `Cc1ccc(O)c([C@H](CCN(C(C)C)C(C)C)c2ccccc2)c1`, the efficacy [1] is reported as 106% and the AC50 [2] is reported as 12.6 µM (active).
In the case of `CC#C[C@]1(O)CC[C@H]2[C@@H]3CCC4=CC(=O)CCC4=C3[C@@H](c3ccc(N(C)C)cc3)C[C@@]21C`, the efficacy [1] is reported as 23.8% and the outcome [2] is reported as “inactive”.
For `CCOC(=O)C1=C(C)NC(C)=C(C(=O)OC)C1c1cccc(Cl)c1Cl` (configuration not stated), the efficacy [1] was 20.7% and the outcome [2] was “inactive”.
In the case of `CCC(C)n1ncn(-c2ccc(N3CCN(c4ccc(OC[C@H]5CO[C@](Cn6cncn6)(c6ccc(Cl)cc6Cl)O5)cc4)CC3)cc2)c1=O` (some centres not stated), the efficacy [1] is reported as 13.1% and the AC50 [2] is reported as 5.01 µM (active).
For `COc1cc(C(=O)NCc2ccc(OCCN(C)C)cc2)cc(OC)c1OC`, the efficacy [1] was 33.3% and the outcome [2] was “inactive”.
In the case of `CNC1(C)C2CCC(C2)C1(C)C` (configuration not stated), the efficacy [1] is reported as 20.8% and the outcome [2] is reported as “inactive”.
In the case of `CC(C)C[C@H](NC(=O)[C@H](Cc1ccccc1)NC(=O)c1cnccn1)B(O)O`, the efficacy [1] is reported as -28.6% and the outcome [2] is reported as “inactive”.
In the case of `CCC(=O)C(CC(C)N(C)C)(c1ccccc1)c1ccccc1` (configuration not stated), the efficacy [1] is reported as 118% and the outcome [2] is reported as “inactive”.
With `CC1(C)S[C@@H]2[C@H](NC(=O)[C@H](N)c3ccccc3)C(=O)N2[C@H]1C(=O)O` the efficacy [1] was -14% and the outcome [2] was “inactive”.
For `CC1(C)S[C@@H]2[C@H](NC(=O)Cc3ccccc3)C(=O)N2[C@H]1C(=O)O` (tested in a mixture with another compound), the efficacy [1] was -23.1% and the outcome [2] was “inactive”.
For `Cc1cc(C)cc(OCC2CNC(=O)O2)c1` (configuration not stated), the efficacy [1] was -18.5% and the outcome [2] was “inactive”.
In the case of `O=C1NC(=O)C(c2ccccc2)(c2ccccc2)N1`, the efficacy [1] is reported as 9.61% and the outcome [2] is reported as “inactive”.
